An excerpt weighted towards active compounds, which were near 4% of everything screened.
GDH-TPI counter: counter-screen for M. tuberculosis FBA inhibitors: GDH-TPI coupled enzymes; GDH-TPI coupled enzyme counterscreen, NADH absorbance; inhibition, % at 4.8 µM; 1.2% of 360,000 active;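 note: 0% = DMSO wells and 100% = wells lacking the enzyme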
Mtb bLac sens: beta-lactam sensitization of Mtb H37Rv; M. tuberculosis H37Rv growth with meropenem, percent inhibition; 0.27% of 330,000 active; inhibition, % at 25 µM; call rule not given here;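 note: growth measured after seven days incubation then overnight dye step; 0% = bacteria only wells and 100% = bacteria with antibiotic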
MazEF act: increases E. coli MazEF RNase cleavage of RNA | FAM/BHQ RNA-DNA oligo cleavage fluorescence, 5 h | 0.32% of 350,000 active | activation, % at 20 µM; in the data active = activation above about 50%
Target sequence (P0AE70 whole entry, looked up): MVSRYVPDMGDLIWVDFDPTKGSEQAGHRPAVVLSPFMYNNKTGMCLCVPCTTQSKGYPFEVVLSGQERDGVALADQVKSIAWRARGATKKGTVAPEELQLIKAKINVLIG
CCHFV vOTU inh: blocks the CCHF virus ovarian tumor domain protease; CCHFV vOTU protease, Pep-AMC fluorescence; inhibition, % at 11.5 µM; 0.55% of 370,000 active; note: 0% = vehicle wells with enzyme and 100% = no enzyme wells
FBA Mtb inh: Mtb fructose-bisphosphate aldolase inhibition; P9WQA3; purified M. tuberculosis FBA, fluorescence read-out; inhibition, % at 1 µM; 2.3% of 360,000 active; AID 588726; in the data active = inhibition above about 27%;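 note: 0% = vehicle and 100% = reference inhibitor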
Target sequence (P9WQA3 whole entry, looked up): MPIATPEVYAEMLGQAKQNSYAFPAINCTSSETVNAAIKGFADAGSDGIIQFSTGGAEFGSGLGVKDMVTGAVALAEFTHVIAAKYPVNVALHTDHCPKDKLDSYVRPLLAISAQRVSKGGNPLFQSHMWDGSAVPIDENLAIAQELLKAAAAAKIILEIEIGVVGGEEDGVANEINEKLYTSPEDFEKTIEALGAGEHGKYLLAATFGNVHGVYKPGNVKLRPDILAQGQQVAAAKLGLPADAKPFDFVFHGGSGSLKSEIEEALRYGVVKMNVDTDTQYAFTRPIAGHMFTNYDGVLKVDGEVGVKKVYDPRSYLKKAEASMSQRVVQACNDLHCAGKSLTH
* marks the source's active call; other numbers are inactive results; ? = inconclusive; / = no result shown; + = active, no number. Cut-off read from the data, not from the text of the source, unless noted: active = inhibition above about 30%; inactive = the rest.

SMILES | GDH-TPI counter | Mtb bLac sens | MazEF act | CCHFV vOTU inh | FBA Mtb inh
Cc1cc(-c2nc3ccccc3[nH]2)ccc1N | 9 | 1 | 12 | -58 | 174*
COc1ccc(Cl)cc1C=CC=NNS(=O)(=O)c1ccc(C)cc1 | 37* | / | 1 | 6 | 0
Cc1c(C)c2ccc(OC3CCCCC3=O)cc2oc1=O (stereo not given) | 9 | -3 | 7 | -61 | 153*
c1ccc(CN2c3ccccc3-c3nc4ccccc4n3C2c2ccccn2)cc1 (stereo not given) | 5 | 2 | 5 | -64 | 121*
Cc1ccc(NC(=O)c2ccc(NCc3ccco3)c([N+](=O)[O-])c2)cc1Cl | 5 | -2 | 334* | -9 | 1
CCN1c2ccccc2-c2nc3ccccc3n2C1c1ccco1 (stereo not given) | 9 | -9 | 3 | -242 | +
CCc1ccc(N2CN=c3s/c(=C\c4ccccc4)c(=O)n3C2)cc1 | 35* | 94 | -3 | 1 | 0
O=C1NCCc2c1[nH]c1ccc([N+](=O)[O-])cc21 | 8 | 2 | 5 | -4 | -1
N#Cc1nc(-c2ccccc2F)oc1NCCc1ccccc1 | -5 | 67 | 3 | -44 | 122*
O=c1[nH]c(N/N=C\c2ccc(F)cc2)nc2ccccc12 | 25 | 5 | 56* | -16 | 22
O=C(Cn1cnc2ccccc2c1=O)N1CCCCC1 | / | / | / | 3 | /
COc1cccc(N2CC(=O)Nc3c(oc4nc(-c5ccccc5)cc(C)c34)C2=O)c1 | 35* | 54 | 6 | 9 | 2
O=C(CN1CCCCC1)Nc1nnc(-c2ccc([N+](=O)[O-])cc2)s1 | 41* | 95 | 2 | 15 | 1
Cc1nc([N+](=O)[O-])c(Sc2nc3ccccc3n2C)n1Cc1ccccc1 | 14 | 53 | 5 | -3 | 2
COc1ccc(C2=C(SC)CC2=NC(C)(C)C)cc1 | -2 | -3 | -17 | 1 | 3
COC(=O)[C@]12C[C@H](CC(=O)N3CCOCC3)C(=O)N(Cc3cccc4ccccc34)C1=C[C@H](COCc1ccccc1)O[C@@H]2C | / | / | / | -2 | /
COC(=O)[C@]12C[C@H](CC(=O)N3CCC(c4ccccc4)CC3)C(=O)N(Cc3ccco3)C1=C[C@H](COCc1ccccc1)O[C@@H]2C | / | / | / | 8 | /
Nc1c2c(nc3ccccc13)CCCC2 | 13 | -2 | 7 | 1 | -1
N#CC(=Cc1ccc(O)cc1)C(N)=C(C#N)C#N | 37* | 0 | -40 | 10 | 10
O=c1oc2ccccc2c(O)c1C(c1ccc([N+](=O)[O-])cc1)c1c(O)c2ccccc2oc1=O | 11 | / | -4 | 22 | -3
CCC(CC)C(=O)N1N=C(c2ccc(NS(C)(=O)=O)cc2)CC1c1ccccc1 (stereo not given) | 23 | 5 | 9 | -89 | +
N#Cc1cc2c(=O)n3ccccc3nc2n(Cc2cccnc2)c1=O | 1 | -10 | -3 | -156 | +
C=CCN1C(C(=O)OC)CN(Cc2cn(CCC3OCCO3)nn2)CCS1(=O)=O (stereo not given) | / | / | / | -8 | /
Cn1c(NC(=O)c2ccccc2)nc(Cc2ccccc2)c1Cc1ccccc1 | / | / | / | 11 | /
Cc1ccc(C2C(C(=O)c3ccco3)=C(O)C(=O)N2c2ncccn2)cc1 (stereo not given) | 20 | -2 | -2 | -5 | 1
SMILES | GDH-TPI counter | Mtb bLac sens | MazEF act | CCHFV vOTU inh | FBA Mtb inh
N#Cc1cc2c(=O)n3ccccc3nc2n(CCCN2CCOCC2)c1=O | 14 | -6 | 1 | -236 | +
COc1ccccc1NC(=O)C(=O)c1cn(CC(=O)N2CCOCC2)c2ccccc12 | 23 | 3 | -15 | 11 | 0
CCC(CC)C(=O)N1N=C(c2ccc(NS(C)(=O)=O)cc2)CC1c1ccc(C)cc1 (stereo not given) | 29 | 6 | 6 | -88 | +
Cc1cc(Nc2ccccc2Cl)c2ccccc2n1 | 37* | -10 | 9 | -3 | 0
CCOc1ccccc1-n1c(O)c(C=Nc2c(C)n(C)n(-c3ccccc3)c2=O)c(=O)[nH]c1=O | 18 | 1 | 1 | 10 | 1
CC(=O)Nc1c(S(=O)(=O)c2ccccc2)c2nc3ccccc3nc2n1Cc1ccccc1 | 11 | -5 | 5 | -133 | 148*
CN1/C(=C/C=C(C#N)C#N)C(C)(C)c2ccccc21 | 3 | 5 | + | -7 | -10
CCOc1ccc(/C=C/c2nc(C#N)c(NCCCN(C)C)o2)cc1 | 36* | -3 | 20 | -43 | 16
CCCNC(=O)c1cc(C2CCCCN2S(=O)(=O)Cc2cccc(C(F)(F)F)c2)on1 (stereo not given) | 9 | / | / | 11 | -2
COc1cc(/C=N/Nc2nn3cnnc3c3ccccc23)ccc1O | 32* | -6 | 2 | -4 | -1
N#Cc1nc(COc2ccc(F)cc2)oc1N1CCCC1 | 6 | -1 | 5 | -2 | 1
CC(=O)c1cc(-c2ccccc2)n(CC(=O)NCc2ccccc2Cl)c1C | / | / | / | 2 | /
COC(=O)C[C@H]1CC[C@@H]2[C@@H](COc3ccc(NC(=O)Nc4ccccc4OC)cc3C(=O)N2C)O1 | / | / | / | 2 | /
O=C(Nc1ccc(C(=O)O)cc1)/C(=C\C=C\c1ccccc1)NC(=O)c1ccccc1Br | 52* | 8 | -2 | 1 | -3
Cc1ccc(CNC(=O)C2CCN(S(=O)(=O)c3c(C)noc3/C=C/N(C)C)CC2)cc1 | 23 | -3 | 4 | 15 | -5
O=c1c2[nH]c3ccc(F)cc3c2ncn1CC1CCCO1 (stereo not given) | 10 | -7 | 2 | / | 7
O=C(NCC(=O)N(Cc1cccs1)C(C(=O)NC1CCCCC1)c1ccncc1)c1ccco1 (stereo not given) | -2 | -1 | -4 | -6 | -4
C#CCNC(=O)C[C@H]1C(=O)N(Cc2ccc(OC)cc2)C2=CCCC[C@@]21C(=O)OCC | / | / | / | -5 | /
COc1cccc(/C=N/Nc2ncnc(Cl)c2N)c1O | 32* | 96 | 2 | 17 | -4
Nc1nc(NCCCN2CCOCC2)nc(Nc2cccc(F)c2)c1[N+](=O)[O-] | 51* | -14 | -7 | 10 | -3
CCC(Oc1ccccc1)C(=O)NC1C(=O)N2C1SC(C)(C)C2C(=O)O (stereo not given) | 2 | 2 | 1 | -2 | 0
Cc1cccc(C)c1NC(=O)C1CCCN1S(=O)(=O)c1cccc2cccnc12 (stereo not given) | / | / | / | -5 | /
O=C(NC1CCCC1)c1cc2c(=O)n3ccccc3nc2s1 | 19 | -13 | 3 | -264 | 178*
N=c1c(C(=O)NC2CCCC2)cc2c(=O)n3ccccc3nc2n1Cc1ccccc1 | 0 | -3 | 6 | -125 | 146*
Cn1c(=O)c2cc(NC(=O)Nc3ccccc3)ccc2n1Cc1ccccc1 | 4 | / | / | -113 | 142*
COc1ccc(CN2CCN(Cc3ccccc3)C(CCO)C2)cc1OC (stereo not given) | 2 | -8 | -3 | -8 | 3
Cc1ccccc1NC(=O)[C@@H]1CC(=O)O[C@@H]1c1ccccc1 | / | / | / | -4 | /
O=C(NN=Cc1ccc2c(c1)OCO2)NN=Cc1ccc2c(c1)OCO2 | 38* | / | 14 | 7 | -1
NC(=S)N/N=C/c1ccccc1OCc1cccc(Cl)c1 | 41* | 16 | 8 | / | -1
O=S(=O)(c1ccccc1F)n1c(CN2CCOCC2)nc2ccccc21 | / | / | / | -1 | /

Screens (PubChem)
